Experiment [1] is described as follows: A549 cell viability effects, profiling panel, calcein-AM fluorescence, 48 h, basal (AID 1162). The conditions noted are these: higher = more signal.
Experiment [2] can be described thus: adipocyte viability effects, profiling panel, cell-based, 3T3-L1 adipocytes, calcein-AM fluorescence, 48 h, basal (AID 1163). As to conditions: 3T3-L1 adipocytes viability, higher = more signal.
Experiment [3] is described as follows: HepG2 cell viability effects, profiling panel, calcein-AM fluorescence, 48 h, basal (AID 1164). The conditions noted are these: higher = more signal.
A short description of experiment [4]: MM1S cell viability effects, profiling panel, calcein-AM fluorescence, 48 h, basal (AID 1165).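 Also: viability of MM1S multiple myeloma cells under basal unstimulated conditions.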 As to conditions: higher = more signal.
Experiment [5] can be described thus: basal RPMI8226 viability, no added stimulus, profiling panel, cell-based, calcein-AM fluorescence, 48 h, PK04 Diversity Set (AID 1166).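 Also: cells grown under basal conditions without added stimulus.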 As to conditions: RPMI8226 myeloma viability, higher = more signal.
Experiment [6] can be described thus: basal HepG2 mitochondrial membrane potential changes, profiling panel, cell-based, JC-1 fluorescence, 24 h, 100 nL compound (AID 1167). As to conditions: higher = more signal.
Experiment [7] in a line: basal 3T3-L1 adipocyte mitochondrial potential changes, profiling panel, cell-based, JC-1 fluorescence, 3T3-L1 adipocytes, 24 h, 100 nL compound (AID 1168). As to conditions: JC-1 mitochondrial fluorescence, higher = more signal, called active from +8 up or from −8 down.
A short description of experiment [8]: basal RPMI8226 mitochondrial membrane potential changes, profiling panel, cell-based, JC-1 fluorescence, 24 h, 100 nL compound (AID 1169). The conditions noted are these: RPMI8226 myeloma, JC-1 mitochondrial potential fluorescence, higher = more signal.
Experiment [9] can be described thus: basal MM1S mitochondrial membrane potential changes, profiling panel, cell-based, JC-1 fluorescence, 24 h, 100 nL compound (AID 1170). The conditions noted are these: higher = more signal.
A short description of experiment [10]: A549 lung cancer cell viability effects, profiling panel, resazurin fluorescence, 24 h, PK04 Diversity Set (AID 1171). The conditions noted are these: higher = more signal, called active from +8 up or from −8 down. (The colour change of resazurin is a common sign of viable cells or microbes.)

Calls of active or inactive are those of the source.
Also: test concentration not given here.

Turning to `C=C(CCCC)C(=O)CC[C@H](OC(=O)c1cccnc1)c1ccc(OCCO)cc1`, the z-score is -0.15 in experiment [1]; 0.355 in experiment [2]; -0.478 in [3]; -3.34 in [4]; -3.28 in [5]; 0.697 in experiment [6]. The z-score in experiment [7] is -0.597 (inactive); in experiment [8], -0.658; in experiment [9], -1.44; in [10] it was -0.475 (inactive).
Regarding `O=C1O[C@@H](c2ccccc2)[C@@H](c2ccccc2)N2[C@@H](c3ccc(OCCO)cc3)[C@]3(C(=O)Nc4ccc(C#CC5=CCCCC5)cc43)[C@@H](C(=O)N3CCCCCCC3)[C@H]12`, the z-score is -0.364 in experiment [1]; 0.284 in experiment [2]; 1.1 in experiment [3]; -0.446 in [4]; -1.31 in experiment [5]; 0.226 in experiment [6]. Also, the z-score was -4.13 (inactive) in experiment [7], -0.831 in [8], -1.14 in [9] and -0.207 (inactive) in experiment [10].
As to `N#Cc1ccc(C(O)C2C=CC3C(=O)N(c4ccccc4)C(=O)C3N2Nc2ccccc2F)cc1` (stereo not given), the z-score in [1] was 0.545; in experiment [2], -1.05; in experiment [3], -0.245; in experiment [4], 0.755; in experiment [5], -0.406; in experiment [6], -0.776. Moreover, the z-score was -0.872 (inactive) in experiment [7], 0.585 in experiment [8], -0.0841 in experiment [9] and 0.0801 (inactive) in experiment [10].
Regarding `[N-]=[N+]=NCc1ccccc1[C@@H]1OC(c2ccc(OCCCO)cc2)=N[C@]1(CCS(=O)(=O)c1ccccc1)C(=O)N1CCOCC1`, the z-score in experiment [1] was 0.761; in [2], 1.96; in [3], 0.502; in [4], 0.191; in experiment [5], -1.6; in [6], 2.29. Besides, the z-score in experiment [7] is 0.78 (inactive); in experiment [8] it was -0.356; in experiment [9], -0.412; in experiment [10], 0.218 (inactive).
As to `CCOc1ccc(N2C(=O)CSC2c2cccc([N+](=O)[O-])c2)cc1` (stereo not given), the z-score is 1.77 in experiment [1]; -0.704 in [2]; 1.1 in experiment [3]; -0.119 in experiment [4]; -0.804 in experiment [5]; 1.61 in [6]. Also, the z-score is 0.989 (inactive) in experiment [7], -0.127 in experiment [8], -0.288 in [9] and 0.0421 (inactive) in experiment [10].
As for `[N-]=[N+]=NCc1ccccc1C[C@@]1(C(=O)NCC(O)CO)N=C(c2ccc(OCCCO)cc2)O[C@@H]1c1ccccc1` (stereo not given in full), the z-score in experiment [1] is -1.64; in experiment [2] it was 0.195; in [3], -3.17; in experiment [4], -3.22; in [5], -1.82; in experiment [6] it was -2.54. Besides, the z-score in experiment [7] is 1.67 (inactive); in [8], -1.12; in [9] it was -0.123; in experiment [10] it was -1.01 (inactive).
For `CCCCC(=C=CC[C@H](O)c1cccc(OCCO)c1)C[C@H](O)c1ccccn1`, the z-score in experiment [1] was 1.35; in experiment [2] it was 1.2; in experiment [3], 1.3; in experiment [4], -0.497; in experiment [5] it was 1.43; in experiment [6], 1.17. Further, the z-score is -1.63 (inactive) in [7], 0.0444 in experiment [8], -1.1 in experiment [9] and 2.05 (inactive) in experiment [10].
Regarding `O=C1OCCC=C[C@H]2OC34C=CCN(c5ccc(Cl)cc5)C(=O)[C@H]3N(CCCO)C(=O)[C@@H]4C12` (stereo not given in full), the z-score in [1] is 0.0676; in [2], 1.95; in experiment [3] it was -0.517; in [4] it was 0.435; in experiment [5], -1.16; in experiment [6] it was -0.00501. In addition, the z-score is 0.272 (inactive) in [7], -0.21 in experiment [8], 0.162 in experiment [9] and -0.797 (inactive) in experiment [10].
Take `COc1ccc(NC(=O)O[C@H]2[C@H](OC(=O)c3cc4ccccc4[nH]3)[C@@H](OC(=O)c3cc4ccccc4[nH]3)[C@@H](OC)O[C@@H]2CO)cc1`: the z-score in experiment [1] was 0.349; in [2] it was 0.203; in experiment [3], 0.825; in experiment [4], -0.699; in [5], 0.422; in [6], 0.923. Further, the z-score in experiment [7] is 1.93 (inactive); in [8], 0.168; in experiment [9], -0.117; in experiment [10] it was -1.92 (inactive).
For the molecule `Cc1ccc([C@H]2C(C(=O)O)=CCN2S(=O)(=O)c2ccc(C)cc2)cc1`, the z-score is -0.261 in experiment [1]; -0.456 in [2]; -0.577 in [3]; -0.458 in experiment [4]; -0.922 in [5]; -1.39 in experiment [6]. Besides, the z-score in [7] is -0.521 (inactive); in experiment [8], 0.284; in [9] it was -0.0534; in experiment [10] it was -0.29 (inactive).
In the case of `NCCCCCNC(=O)[C@H]1C[C@H]2C(=O)N[C@@H](Cc3ccccc3)C(=O)N2[C@H]1c1cccc(OCCO)c1`, the z-score is 1.15 in experiment [1]; -0.14 in experiment [2]; 1.19 in experiment [3]; 0.079 in experiment [4]; 0.226 in [5]; 0.96 in experiment [6]. The z-score in experiment [7] is -0.67 (inactive); in experiment [8], -0.288; in experiment [9] it was 0.948; in experiment [10], 1.35 (inactive).
Regarding `C=CC[C@]1(C(N)=O)COC(c2ccc(OCCCO)cc2)=N1`, the z-score in experiment [1] is 0.669; in experiment [2], -0.793; in experiment [3], 0.0717; in experiment [4] it was 0.327; in experiment [5] it was 1.3; in experiment [6] it was 0.16. The z-score in experiment [7] is 0.654 (inactive); in experiment [8] it was 0.702; in [9] it was -0.753; in experiment [10], 0.381 (inactive).
In the case of `O=C1O[C@@H](c2ccccc2)[C@@H](c2ccccc2)N2[C@@H](c3ccccc3OCCO)[C@]3(C(=O)Nc4ccc(C#CC5(O)CCCCCC5)cc43)[C@@H](C(=O)N3CCN(c4ncccn4)CC3)[C@H]12`, the z-score is -0.643 in experiment [1]; 1.46 in experiment [2]; 0.11 in experiment [3]; -1.22 in experiment [4]; -2.29 in experiment [5]; -0.457 in experiment [6]. For the same molecule, the z-score in experiment [7] was 0.821 (inactive); in experiment [8], -1.04; in experiment [9] it was -0.796; in experiment [10], -0.697 (inactive).

(Values after PubChem BioAssay.)
